D1 antag – Antagonist of Human D 1 Dopamine Receptor: qHTS. D(1A) dopamine receptor (Homo sapiens), P21728. HEK293 TREx D1 cells, calcium flux, dopamine EC80; active compounds read low. activity change, negative = inhibition, % at 10 µM. 3.2% of 360,000 active. AID 504652, 2011; in the data active = activity change below about -30%
Target sequence (P21728 whole entry, looked up): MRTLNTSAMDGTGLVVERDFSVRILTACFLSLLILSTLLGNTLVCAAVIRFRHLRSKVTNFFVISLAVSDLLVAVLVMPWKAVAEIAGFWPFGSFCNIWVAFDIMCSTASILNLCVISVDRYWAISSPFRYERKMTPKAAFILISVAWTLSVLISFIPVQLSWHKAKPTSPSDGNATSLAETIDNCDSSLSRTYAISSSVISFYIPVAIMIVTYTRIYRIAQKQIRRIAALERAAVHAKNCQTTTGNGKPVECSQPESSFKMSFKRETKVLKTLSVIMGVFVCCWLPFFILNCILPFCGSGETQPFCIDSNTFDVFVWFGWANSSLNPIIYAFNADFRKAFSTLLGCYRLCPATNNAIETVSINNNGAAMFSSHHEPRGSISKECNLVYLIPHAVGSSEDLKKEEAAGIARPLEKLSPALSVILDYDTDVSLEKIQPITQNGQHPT
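Cells carrying a force-coupled, tetracycline-inducible human D1 receptor report calcium flux. Each well gets a 10 s baseline, compound with 180 s monitoring, then an EC80 dopamine stimulus with a second 180 s kinetic read.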
D1 agonist – Allosteric Agonists of the Human D1 Dopamine Receptor: qHTS. HEK293 T-REx D1 cells, calcium flux, agonist mode. activation, % at 2 µM. 1% of 360,000 active. AID 504660, 2011
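Tetracycline-induced HEK293 TREx D1 cells, force-coupled to calcium signalling, were dye-loaded with a no-wash calcium kit. Compound was pin-added after a 10 s baseline. Fluorescence was read kinetically at 1 cycle/s for 180 s, with calcium rises flagged as agonism.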
D1 PAM – Potentiators of Human D1 Dopamine Receptor: qHTS | 0.036% of 360,000 active | HEK293 TREx D1 cells, calcium flux, dopamine EC20 potentiation | potentiation, % at 10 µM | AID 504651, 2011; in the data active = potentiation above about 30%
TRHR agonist – qHTS for Small Molecule Agonists and Allosteric Enhancers of Human TRH Receptor: Primary Screen for Agonists. Thyrotropin-releasing hormone receptor (Homo sapiens), P34981. TRHR cells, calcium flux fluo-8, FDSS agonist mode. activation, % at 2 µM. 0.18% of 360,000 active
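TRHR-expressing cells, plated overnight in medium with 10% serum, were loaded with fluo-8 calcium dye at room temperature. After a 10 s baseline, library compound was pin-added and calcium release was recorded kinetically (ex 480/em 530) as agonist response.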
TRHR PAM – qHTS for Small Molecule Agonists and Allosteric Enhancers of Human TRH Receptor: Primary Screen for Enhancers | TRHR cells, fluo-8 calcium fluorescence, EC20 TRH enhancement | enhancement, % at 2 µM | Thyrotropin-releasing hormone receptor (Homo sapiens), P34981 | 0.66% of 360,000 active; in the data active = enhancement above about 30%
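TRHR-expressing cells loaded with fluo-8 calcium dye were read kinetically (ex 480/em 530) during compound addition, then stimulated with an EC20 of TRH (10 nM final). Enhancement of the Gq-mediated intracellular calcium response was scored.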
Hits are given with their value; – = inactive; · = no result given. The list is not random: actives were taken first. Their share in the collection is about 4.7%. Cut-off read from the data, not from the text of the source, unless noted: active = activation above about 30%; inactive = the rest.

SMILES	D1 antag	D1 agonist	D1 PAM	TRHR agonist	TRHR PAM
O=C(C1CCC1)N1CCc2cc(S(=O)(=O)NCCc3ccccc3)ccc21	–	–	–	–	–
COc1ccc(S(=O)(=O)c2cnc3cc(OC)c(OC)cc3c2N2CCCC(C)C2)cc1 (stereo not given)	–	–	–	–	–
Cc1cccc(NC(=O)CSc2nccn2Cc2ccc(F)cc2)c1C	–	–	–	–	–
COc1ccc(-n2cc(CNCCc3ncc(C)[nH]3)c(-c3ccccc3Cl)n2)cc1	–	–	–	–	–
Cn1c(=O)c(NCCO)c2c3c(cccc31)C(=O)c1ccccc1-2	-42	442	–	269	–
CCc1ccccc1NC(=O)c1ccc(=O)n(Cc2ccc(F)cc2)c1	–	–	–	–	–
COC(=O)c1ccccc1S(=O)(=O)N1CCC(C(=O)OCc2ccc([N+](=O)[O-])cc2)CC1	-40	–	–	–	–
CN(Cc1ccccc1)C(=O)c1ccc2c(c1)N(Cc1ccccc1F)C(=O)c1ccccc1S2(=O)=O	–	–	–	–	–
Cc1oc(-c2cccc(Cl)c2)nc1CN1CCCC(C(=O)N2CCN(c3ccc(F)cc3)CC2)C1 (stereo not given)	-64	35	–	–	–
O=C(NNC(=S)NC(=O)c1cccc([N+](=O)[O-])c1)c1ccc(Br)cc1	–	32	–	–	–
N#C/C(=C/c1ccc(O)cc1)c1nc(-c2ccc(-c3ccccc3)cc2)cs1	–	–	–	–	43
CCN(CC)C(=O)c1ccc(Cn2cc([N+](=O)[O-])cn2)o1	-37	–	–	–	–
COc1ccc(Nc2ccc(OC)cc2)cc1	–	–	–	–	–
CN(C)CCCN(C(=O)c1ccc2ccccc2c1)c1nc2cc3c(cc2s1)OCO3	–	36	–	–	–
COC(=O)CN1C(=S)N(c2ccc(Cl)cc2)C(=O)C1CC(=O)Nc1ccc(F)cc1 (stereo not given)	–	–	–	–	–
CC(=O)Nc1ccc(S(=O)(=O)NCC(=O)OCC(=O)N2CCc3ccccc32)cc1	–	–	–	–	–
CCOC(=O)c1c(C)n(-c2ccccc2)c2ccc(OC(=O)c3ccccc3)cc12	–	–	–	–	–
Cc1ccc(NC(=O)c2ccc(S(=O)(=O)Nc3c(C)n(C)n(-c4ccccc4)c3=O)cc2)nc1	–	–	–	–	–
CCOC(=O)c1ccccc1OC(=O)CS(=O)c1ccccc1[N+](=O)[O-] (stereo not given)	-32	–	–	–	–
CCOC(=O)N1CCC2(CC1)OC(=O)C(C)=C2C(=O)NCc1cccc(OC)c1	–	–	–	–	–
CCOC(=O)c1cc(S(=O)(=O)NCc2ccc(Cl)cc2)[nH]n1	-31.6	–	–	–	–
Cc1ccc(C(C(=O)NC2CCCCC2)N(Cc2ccccc2)C(=O)Cc2c[nH]c3ccccc23)o1 (stereo not given)	-82	–	–	–	–
CCc1nc2ccc(C(=O)Nc3ccc4c(c3)OCO4)cc2nc1CC	–	–	–	–	39
CC(C)n1nc(C(=O)Nc2ccc3c(c2)OCO3)c2ccccc2c1=O	-32	–	·	–	–
COc1ccc(Nc2nc(-c3ccccc3)nc3ccccc23)c(OC)c1	–	–	–	–	–
SMILES	D1 antag	D1 agonist	D1 PAM	TRHR agonist	TRHR PAM
Cc1nn2c(NCCCN(C)C)c3c(nc2c1-c1ccccc1)CCCC3	-38.1	–	–	–	–
Cc1ccc2nsnc2c1NS(=O)(=O)c1c(C)ccc2nsnc12	–	–	–	–	–
COc1cc2nc(SCC(=O)Nc3cccc(C)c3)n3nc(CCn4c(C)nc5ccccc54)nc3c2cc1OC	–	–	–	–	–
COc1ccccc1CN1C[C@@H]2C[C@@H](c3cccc(C)n3)N3CCC[C@@]23C1=O	–	–	–	–	–
CCCCNC(=O)CCn1c(=O)c2ccccc2n(Cc2cccc(Cl)c2)c1=O	–	–	–	–	–
Cn1c2ccsc2c2ncn(Cc3ccc(F)cc3)c(=O)c21	–	–	–	–	36.0
COc1ccc(C)cc1N(C)C(=O)c1sc2nc3n(c(=O)c2c1C)CCCCC3	–	43	–	–	–
O=C(CSc1nc2ncccc2[nH]1)NCCc1ccccc1	-39	–	–	–	–
CN(C)c1nc(OCCOC(=O)c2ccccc2)nc(N(C)C)n1	–	31	–	–	–
Cc1cc2c(s1)c1cnn(Cc3c(Cl)ccc(C)c3F)c(=O)c1n2C	–	–	–	–	–
CCN(CC)S(=O)(=O)c1nnc(NC(=O)COc2ccccc2F)s1	–	–	–	–	–
COc1cc([N+](=O)[O-])c(N2CCOCC2)c([N+](=O)[O-])c1OC	-33.5	–	–	–	–
COC(=O)c1ccc(C)c(NC(=O)CCSc2ccc(C)cc2)c1	–	–	–	–	34.1
O=C(Cc1ccc(Cl)cc1)NC(=S)Nc1ccccc1N1CCOCC1	-34	34	–	–	–
COc1ccc(C(=O)NNC(=O)C(=O)NCc2ccccc2)cc1	-48.2	–	–	–	–
Cc1cccc(C(=O)NC2CC3CCC(C2)N3C)c1 (stereo not given)	–	–	–	–	–
Cc1cccc(S(=O)(=O)c2cn(Cc3ccc(F)cc3)c3cc(N4CCCCC4)c(F)cc3c2=O)c1	–	–	–	–	–
O=C(NN1C(=O)C2C3C=CC(O3)C2C1=O)c1cccc(O)c1 (stereo not given)	-80	–	–	–	–
CCCCOc1ccc(-c2nn(-c3ccccc3)cc2C2NC(=O)NC(C)=C2C(=O)OCC)cc1 (stereo not given)	–	–	–	–	–
O=S(=O)(O)c1c(NS(=O)(=O)c2ccccc2)ccc2ccccc12	-36	–	–	–	–
CC(=O)c1ccc(N2CCN(C(=O)Nc3ccc(Cl)cc3)CC2)cc1	-51	–	–	–	–
COc1ccc(NC(=O)COC(=O)CNC(=O)c2cccs2)cc1Cl	-34	–	·	–	–
Cc1ccccc1Nc1nc(N)c(C(=O)c2ccccc2Cl)s1	-48	95	–	–	–
CC(=O)c1ccc(-n2c(C)c(C(C)=O)c3cc(O)ccc32)cc1	–	–	–	–	–
N=c1oc2cc(O)ccc2cc1C(=O)Nc1ccccn1	–	–	–	–	31.0
SMILES	D1 antag	D1 agonist	D1 PAM	TRHR agonist	TRHR PAM
COc1ccccc1S(=O)(=O)Cc1ccc(C(=O)N2CCN(c3cc(Cl)ccc3C)CC2)o1	–	–	–	–	–
COC(=O)c1cc(NC(=O)Nc2cccc(Cl)c2)ccc1Cl	-41	–	–	–	–
C/C(N)=C(/C#N)C(=O)COC(=O)c1cccc2ccccc12	-34.3	–	–	–	–
Cc1ccccc1OCC(=O)Nc1ccc(C(=O)OCc2cc(=O)n3c(C)csc3n2)cc1	–	–	–	–	–
Cc1ccccc1Cn1c(=O)n(Cc2ccc(Cl)cc2)c(=O)c2cccnc21	–	–	–	–	–
CCOC(=O)C1CSC(CC(=O)Nc2ccc(Cl)c(Cl)c2)C(=O)N1 (stereo not given)	-32	–	–	–	–
CC(=O)c1c(C)n(-c2ccccc2)c2ccc(O)cc12	-38.1	–	–	–	–
CCOC(=O)c1ccc(NC(=O)COc2ccccc2CNC2CCCC2)cc1	-36.2	–	–	–	–
